Screens (PubChem)
HTT aggregate: qHTS Multiplex Assay to Identify Dual Action Probes in a Cell Model of Huntington: Aggregate Formation (GFP); PC12 HttQ103-GFP aggregates, Acumen cytometry, 40 h; Potency, µM (series often up to 46.1 µM), inactives show at the highest dose activity change, negative = inhibition, actives largely listed as inhibitors; 1.1% of 220,000 active; AID 1688, 2009; note: potency is the fitted concentration of half-maximal effect; % is set by controls: 0 for no effect and ±100 for the full control effect; nearly all actives have a fitted effect of over 60% in size
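Aggregates are detected as GFP objects 1–25 µm with signal 6 STDEV over background in lysates of induced PC12 cells. These carry Huntingtin exon 1 with 103 glutamines fused to GFP under an ecdysone promoter; compounds titrated.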
HPGD block: qHTS Assay for Inhibitors of HPGD (15-Hydroxyprostaglandin Dehydrogenase); purified HPGD, NADH fluorescence kinetic, PGE2 substrate; 4.3% of 150,000 active; Potency, µM, inactives show top-dose activity change, negative = inhibition, hits mostly inhibitors; 15-hydroxyprostaglandin dehydrogenase [NAD(+)] (Homo sapiens), P15428; active = well fitted inhibition curve with a large enough effect, not every such curve was filed as active; inconclusive = small, poorly fitted or top-dose-only effect, or another doubt; inactive = no such curve, though single readings can be large or run the other way; note: potency is the fitted concentration of half-maximal effect; % is set by controls: 0 for no effect and ±100 for the full control effect
Target sequence (P15428 whole entry, looked up): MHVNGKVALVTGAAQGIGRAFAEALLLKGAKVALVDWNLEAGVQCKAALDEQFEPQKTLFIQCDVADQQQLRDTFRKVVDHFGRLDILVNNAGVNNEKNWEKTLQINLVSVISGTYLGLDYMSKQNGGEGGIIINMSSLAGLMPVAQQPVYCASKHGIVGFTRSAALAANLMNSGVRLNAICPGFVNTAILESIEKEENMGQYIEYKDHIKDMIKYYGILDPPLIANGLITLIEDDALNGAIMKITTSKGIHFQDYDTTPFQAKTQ
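NADH formation kinetics: reaction with 30 uM PGE2 and 1 mM NAD+ (final), 20 nM enzyme, Tris-HCl pH 8 with Tween 20, after 15 min compound preincubation at room temperature. Fluorescence change, last versus first of five reads.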
ALDH1A1 inh: qHTS Assay for Inhibitors of Aldehyde Dehydrogenase 1 (ALDH1A1); 7.3% of 220,000 active; Potency, µM (doses to about 75.3 µM), for the others: at the top dose activity, negative = inhibition, most hits filed as inhibitors; Purified ALDH1A1, NADH fluorescence, propionaldehyde substrate; Aldehyde dehydrogenase 1A1 (Homo sapiens), P00352; active = well fitted inhibition curve with a large enough effect, not every such curve was filed as active; inconclusive = small, poorly fitted or top-dose-only effect, or another doubt; inactive = no such curve, though single readings can be large or run the other way;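 note: potency is the fitted concentration of half-maximal effect; plate controls were no enzyme wells and a reference inhibitor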
Target sequence (P00352 whole entry, looked up): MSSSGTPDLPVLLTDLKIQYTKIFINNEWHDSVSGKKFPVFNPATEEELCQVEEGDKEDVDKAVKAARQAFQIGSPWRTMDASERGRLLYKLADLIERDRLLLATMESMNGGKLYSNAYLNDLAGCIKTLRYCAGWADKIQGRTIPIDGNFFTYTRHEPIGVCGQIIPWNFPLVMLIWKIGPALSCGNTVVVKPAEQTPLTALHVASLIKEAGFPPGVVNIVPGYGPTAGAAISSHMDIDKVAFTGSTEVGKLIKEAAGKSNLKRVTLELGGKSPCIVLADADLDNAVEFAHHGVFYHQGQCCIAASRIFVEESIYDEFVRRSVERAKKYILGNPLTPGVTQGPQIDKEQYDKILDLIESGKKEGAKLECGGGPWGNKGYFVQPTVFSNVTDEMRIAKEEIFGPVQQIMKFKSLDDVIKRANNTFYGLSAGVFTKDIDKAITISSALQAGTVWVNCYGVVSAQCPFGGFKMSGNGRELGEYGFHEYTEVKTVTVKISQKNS
IMPase Li cell: qHTS Assay for Identifying the Cell-Membrane Permeable IMPase Inhibitors: Potentiation with Lithium. 0.35% of 210,000 active. CHO-M1 cells, IP1 TR-FRET (IP-One), carbachol + lithium. Potency, µM (highest dose often 59.4 µM), for the others: at the top dose activity, negative = IMPase inhibition, actives largely listed as inhibitors;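 note: IP1 builds up when IMPase is blocked and the TR-FRET signal falls; potency is the fitted concentration of half-maximal effect; plate controls were basal vehicle for no effect and high inhibitor control for full effect; nearly all actives have a fitted effect of over 50% in size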
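Test compounds were applied to CHO-M1 cells previously cultured for 16–30 h at 2000 per well. A small lithium amount accompanied them; after 30 min at 37C, IP1 was quantified by TR-FRET.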
IMPase cell inh: qHTS Assay for Identifying the Cell-Membrane Permeable IMPase Inhibitors | Inositol monophosphatase 1 (Rattus norvegicus), P97697 | CHO-M1 cells, IP1 accumulation, HTRF TR-FRET ratio | inhibition (IP1 accumulation), % at 46.1 µM | 120,000 tested, under 10 active | AID 901, 2007; active = well fitted curve in the direction sought with a large enough effect in the signal ratio, not every such curve was filed as active; inconclusive = small, poorly fitted or top-dose-only effect, or a change in a side signal; inactive = no such curve, though single readings can be large or run the other way; the % refers to the signal ratio;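 note: cells stimulated with carbachol in lithium chloride buffer; plate controls were DMSO basal wells for no effect and reference inhibitor wells for full effect; higher means more IMPase inhibition seen as more IP1 and lower FRET ratio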
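Seeded CHO-M1 cells were dosed with compound at up to 46 uM, stimulated with carbachol for 30 min, then lysed in IP-One detection reagents. Higher IP1 lowers the TR-FRET signal.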
HTT cytoprotect: qHTS Multiplex Assay to Identify Dual Action Probes in a Cell Model of Huntington: Cytoprotection (ATP) | PC12 HTT-Q103 induced, cytoprotection, ATP luminescence, 40 h | Potency, µM (doses to about 56.4 µM), inactives show cytoprotection (ATP increase), actives largely listed as activators | 0.14% of 230,000 active | AID 1471, 2008; note: potency is the fitted concentration of half-maximal effect; % of control where 0% means no effect; nearly all actives have a fitted effect of over 45% in size
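Quantitative HTS on tebufenozide-induced (100 nM) PC12 cells expressing HTTQ103 exon 1–GFP; compounds tested as a concentration series; survival measured via cellular ATP.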
Numbers without * were called inactive; ? = inconclusive; nt = not tested or not shown; [ ] = remark or other dose. A selection: hits, their analogues and other compounds. The true share with any hit is near 9.4%. Unless noted, calls come from the whole dose curve; as a rule, active = well fitted curve in the direction sought with a large enough effect; inconclusive = small, poorly fitted or top-dose-only effect, or another doubt; inactive = no such curve, though single readings can be large; an effect the other way counts as inactive or inconclusive.

SMILES	HTT aggregate	HPGD block	ALDH1A1 inh	IMPase Li cell	IMPase cell inh	HTT cytoprotect
COc1cccc(NC(=O)C2CC(=O)n3cnnc3S2)c1 (stereo not drawn)	12%	16µM*	0.71µM*	-11%[38.3 µM]	0	-34%
COC(=O)/C(=C1/Oc2ccc(C(C)(C)C)cc2S1)C(F)(F)F	-7%	-5%	13%	7%	nt	3%[10 µM]
CCN(CC)CCC(=O)N1c2ccccc2Sc2ccc(C(F)(F)F)cc21	7%	nt	nt	nt	nt	71%
CCOc1ccc(C(=S)NC2CCCCC2)cc1OC	2%	20µM*	40µM*	7%[38.3 µM]	5	-41%
S=c1[nH]nc(Nc2ccccc2Cl)s1	2%	nt	1.4µM*	6%	nt	-22%
CCOC(=O)c1ccccc1NC(=O)c1cncc(Br)c1	-12%	-25%	-10%	1.3µM*	?	4%
O=C(CNC(=S)N(Cc1ccccc1)Cc1ccccc1F)NCc1ccc(Cl)cc1	?	nt	?	?	nt	-79%
C=CCCC	nt	-3%	8%	-12%	nt	-5%
CC1(C)CC(=O)C/C(=N\NC(=O)C2CC2c2ccccc2)C1 (stereo not drawn)	18%	nt	32µM*	-2%	nt	11%
Cc1ccccc1NC(=O)CSc1n[nH]c(-c2ccco2)n1	10%[9.22 µM]	nt	-3%	8%	nt	-8%[10 µM]
O=c1[nH]c(SCc2cccc(F)c2)nc2c1CCCC2	-4%	7.1µM*	-10%	-3%	nt	nt
Cc1ccccc1OCC(=O)Nc1ccc2c(c1)C(=O)c1ccccc1C2=O	-15%	-15%	18µM*	?	nt	7%[10 µM]
COc1ccc(-c2c3c([nH]c(=S)c2C#N)CCC3)cc1	3%	10µM*	14µM*	7.9µM*	?	4%[10 µM]
CCOc1cc2[nH]c(=S)n(CCCN3CCOCC3)c(=O)c2cc1OCC	-18%	-10%	-3%	24%[38.3 µM]	3	-20%[0.074 µM]
COc1ccc(Oc2ncc3ncc(=O)n(Cc4cccs4)c3n2)cc1	nt	-16%	?	21%	nt	4%
CC12CCC(C(=O)NCc3ccc4c(c3)OCO4)(OC1=O)C2(C)C (stereo not drawn)	8%	32µM*	?	11%[38.3 µM]	1	8%
Cc1ccc(CNC(=O)C2CCC(CNc3c(N4CCC(C)CC4)c(=O)c3=O)CC2)cc1 (stereo not drawn)	20%[9.22 µM]	nt	nt	nt	nt	-5%[10 µM]
Cc1ccc(NC(=O)CCSc2nc(-c3ccco3)cc(C(F)(F)F)n2)cc1F	nt	nt	nt	nt	-2	nt
CCc1cccc(C)c1NC(=O)CN1C(=O)c2cccc3cccc1c23	nt	nt	nt	nt	2	nt
CCCCCCCC/C=C\CCCCCCCCN	0%	nt	nt	nt	nt	-8%
O=C(c1ccc(Nc2nc3ccccc3n3nnnc23)cc1)N1CCN(c2ccc(F)cc2)CC1	nt	nt	nt	nt	-5	nt
CC(C)CCCNc1nc(N2CCOCC2)nc(N2CCOCC2)n1	3%	-3%	0%	4%	5	3%[10 µM]
CCN(CC)C(=O)CSc1nc2sc(C)c(C)c2c(=O)[nH]1	4%	13µM*	?	13%[38.3 µM]	2	1%
O=C(O)C(Cc1cccs1)C(=O)O	nt	-6%	-10%[13.5 µM]	0%	nt	-10%[10 µM]
FC(F)(F)c1cccc(N2CCN(C(=S)NC3CCCCC3)CC2)c1	22µM*	-14%	1%	22%	28	-2%[10 µM]
SMILES	HTT aggregate	HPGD block	ALDH1A1 inh	IMPase Li cell	IMPase cell inh	HTT cytoprotect
O=C(CSc1nnc(-c2ccccc2)o1)c1ccc2c(c1)OCCO2	2%	-7%	3.2µM*	?	7	-2%
Cc1c(N/N=C(\C#N)C(=O)c2ccc(Cl)cc2)c(=O)n(-c2ccccc2)n1C	-1%	28µM*	?	16%	nt	-34%[10 µM]
CC1CN(C(=O)c2ccc(C(=O)c3ccccc3)cc2)CC(C)O1 (stereo not drawn)	-15%	14µM*	?	-8%[38.3 µM]	1	-19%
O=C(CC1CCS(=O)(=O)C1)Nc1ccc[nH]c1=O (stereo not drawn)	2%	-20%	25µM*	-4%	7	11%[10 µM]
CCCCCC(=O)NC(=S)Nc1cccc(C(C)=O)c1	7%	14µM*	?	14%	nt	-4%[10 µM]
COc1ccccc1/C=C/C1(C(=O)NC2CCCC2)CC(=O)N1c1ccc(F)cc1 (stereo not drawn)	3%	-12%	32µM*	11%	0	-6%[1.9 µM]
Oc1c(Br)cc(Br)cc1/C=N/NC(=S)N[C@H]1CC2C=CC1C2 (stereo partly drawn)	-25%[9.22 µM]	nt	13µM*	nt	nt	-50%[10 µM]
COc1cc(C(=O)Nc2ccc(S(=O)(=O)Nc3cc(C)nc(C)n3)cc2)cc(OC)c1OC	2%	nt	?	3%	nt	?
O=C(Cn1nc(Cc2ccncc2)c2ccccc2c1=O)Nc1cccnc1Cl	-14%[9.22 µM]	nt	nt	nt	nt	10%[10 µM]
CCOC(=O)OCC1OC(c2ccc(C(C)=O)cc2)C=CC1Oc1ccc(-c2ccccc2)cc1 (stereo not drawn)	nt	nt	21%[13.5 µM]	nt	nt	?
CC(C)(C)CC(C)(C)c1ccc(O)c(C[N+](C)(C)[O-])c1	nt	-15%	-9%[13.5 µM]	-5%	nt	3%[10 µM]
OCc1cc([C@@H](O)CNCCCCCCOCCCCc2ccccc2)ccc1O	nt	-6%	-3%	8%	-2	-93%
O=C(Nc1ccc(Oc2cccc(C(F)(F)F)c2)nc1)c1ccco1	-15%[9.22 µM]	nt	40µM*	nt	nt	5%[10 µM]
C=CCOC(=O)/C(=C/c1ccco1)NC(=O)/C=C/c1ccccc1	10%	-29%	16µM*	51%[38.3 µM]	-1	8%[10 µM]
Cc1cc(=O)[nH]c(N/N=C/C2=C(N3CCOCC3)C(=C\c3ccc(Cl)cc3)/CC2)n1	28%	-20%	11µM*	11%	nt	12%[10 µM]
N#Cc1cc2c(nc1SCC(=O)Nc1sc3c(c1C#N)CCC3)CCCC2	19%	-24%	?	?	1	12%
O=C(COC(=O)c1ccc([N+](=O)[O-])s1)NC(=O)NCc1ccccc1	-2%	nt	7.1µM*	-17%	nt	-40%
CCOC(=O)C1=C(C)C(c2ccc(OC)cc2)NC(=O)N1 (stereo not drawn)	-21%	nt	3%	-4%	nt	16%
O=C(O)c1c(-c2c3ccc(=O)cc-3oc3cc(O)ccc23)cc2ccccc2c1-c1ccccc1	nt	-6%	10%[13.5 µM]	-5%	nt	-12%[10 µM]
